Screens from PubChem BioAssay.
Hits are enriched below; roughly 9.3% of the tested compounds scored in any of these assays.
ELG1 genotoxic: induces genotoxicity in HEK293T cells with luciferase-tagged ELG1; HEK293T ELG1-luciferase reporter, luminescence, 16 h; Potency, µM (highest dose often 46 µM), without a hit: top-dose activity change, positive = activation, most hits filed as activators; 1.3% of 330,000 active; AID 504466; note: % of control where 0% means no effect; nearly all actives have a fitted effect of over 60% in size
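ELG1-luciferase HEK293T cells, 2,000/well; compound pinned in; 16 hr, 37 °C, 5% CO2; ONE-Glo, 30 min RT; luminescence on CCD imager.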
ELG1 repair inh: blocks ELG1-dependent DNA repair in HEK293T cells | HEK293T ELG1-luciferase reporter, luminescence, 16 h; DNA damage induced by 5-fluorouridine | Potency, µM (titrated, usually from 46.1 µM), for inactives: top-dose activity change, negative = inhibition, actives largely listed as inhibitors | 2.3% of 330,000 active; note: % is set by controls: 0 for no effect and ±100 for the full control effect; nearly all actives have a fitted effect of over 55% in size
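Reporter activity after DNA damage by 5-fluorouridine is monitored. Compound-treated cells incubate 16 hr at 37 °C, then ONE-Glo is added for 30 min before luminescence reading.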
SMN2 splice enh: SMN2 splice variant enhancement; HEK293 SMN2-luciferase splicing reporter, luminescence, 30-36 h; Potency, µM (highest dose often 46.1 µM), inactives show at the top dose activity change, positive = activation, actives largely listed as activators; 2.8% of 210,000 active; AID 1458; note: % of control where 0% means no effect; nearly all actives have a fitted effect of over 55% in size
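HEK293 cells carry an SMN2 […]–luciferase reporter in which exon 7 inclusion puts luciferase in frame. Cells were plated 10-12 h before compound addition, then incubated 30-36 h at 37C. ONE-Glo luminescence was read; sodium butyrate at 4.5 mM final served as control.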
Rab9 promoter act: activates the Rab9 promoter. 2.8% of 320,000 active. AID 485297. Huh7 Rab9 promoter-luciferase reporter, luminescence, 24 h. Potency, µM (titrated, usually from 9.22 µM), for inactives: at the top dose activation, negative = inhibition, actives largely listed as activators; note: % of control where 0% means no effect; nearly all actives have a fitted effect of over 60% in size
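Luminescence from Amplite-detected luciferase (10 minutes, ambient) reports Rab9 promoter activation. Before that, stable Rab9-luciferase Huh7 cells (1500/well, reduced-serum OP-MEM I plus 10% FBS) were exposed to compound for 24 hours at 37C.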
FLuc counter: counter-screen for miR-21 project: firefly luciferase inhibitors or activators; P08659; purified FLuc, Km substrates, luminescence inhibition; Potency, µM (highest dose often 57.5 µM), without a hit: at the top dose activity change, negative = inhibition, usual class: inhibitors; 6.9% of 360,000 active;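 note: plate controls were vehicle for no effect and reference inhibitor for full effect; nearly all actives have a fitted effect of over 55% in size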
Target sequence (P08659 whole entry, looked up): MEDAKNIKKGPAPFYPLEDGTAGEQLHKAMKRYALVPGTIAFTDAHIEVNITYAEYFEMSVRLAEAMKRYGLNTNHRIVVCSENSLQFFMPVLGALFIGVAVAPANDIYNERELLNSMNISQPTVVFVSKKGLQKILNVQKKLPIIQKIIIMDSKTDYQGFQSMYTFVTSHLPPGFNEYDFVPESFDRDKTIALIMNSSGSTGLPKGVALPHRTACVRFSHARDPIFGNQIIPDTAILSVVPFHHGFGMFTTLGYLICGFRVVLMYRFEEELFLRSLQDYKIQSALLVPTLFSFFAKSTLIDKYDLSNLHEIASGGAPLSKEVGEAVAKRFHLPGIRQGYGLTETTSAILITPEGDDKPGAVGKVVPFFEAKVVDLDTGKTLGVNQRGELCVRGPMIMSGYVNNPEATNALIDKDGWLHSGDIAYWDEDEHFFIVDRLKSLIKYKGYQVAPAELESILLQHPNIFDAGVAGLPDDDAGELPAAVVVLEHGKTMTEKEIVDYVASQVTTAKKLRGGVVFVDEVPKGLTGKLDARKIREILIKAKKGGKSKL
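Purified P. pyralis luciferase (10nM final) with 10uM D-luciferin and 10uM ATP (Km levels) in 50mM Tris acetate pH 7.5, 10mM Mg acetate, 0.01% Tween-20, 0.05% BSA; qHTS 6-point titration, ~60 µM downward; luminescence read.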
NPC1 promoter act: activates the NPC1 promoter; Huh7 NPC1 promoter luciferase reporter, 24 h; Potency, µM (titrated, usually from 9.22 µM), without a hit: top-dose activation, usual class: activators; 2.4% of 320,000 active; AID 485313; note: % of control where 0% means no effect; nearly all actives have a fitted effect of over 60% in size
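NPC1 promoter–luciferase Huh7 cells; 24 h compound; luminescence.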
Starred values were filed as active, the others as inactive; u = inconclusive; x = no result given; [ ] = dose if it differs, or a comment. Calls come from the whole dose curve; as a rule, active = well fitted curve in the direction sought with a large enough effect; inconclusive = small, poorly fitted or top-dose-only effect, or another doubt; inactive = no such curve, though single readings can be large; an effect the other way counts as inactive or inconclusive. Potency is the fitted concentration of half-maximal effect.

SMILES	ELG1 genotoxic	ELG1 repair inh	SMN2 splice enh	Rab9 promoter act	FLuc counter	NPC1 promoter act
C[C@]1(C(=O)O)C=C[C@@H](Cc2ccccc2)N1C(=O)c1ccccc1	0%	15%	6%	-4%	2%	1%
O=C(Nc1nc(-c2cc3ccccc3o2)cs1)c1ccc(S(=O)(=O)N2CCCC2)cc1	-5%	u	-40%	-22%	0%	-16%
COc1ccc(Cl)cc1NC(=O)c1sc(-n2nc(C)c(Cc3ccccc3)c2C)nc1C	x	x	x	x	0%	x
Cc1oncc1C(=O)Nc1ccc(C(F)(F)F)cc1	u	u	11µM*	1.4µM*	u	u
Cc1cccc(OCC(=O)Nc2cccc(O)c2)c1	10µM*	u	13%	0%	17µM*	-2%
Cc1cccc2cc(CN(CC3CCCO3)C(c3nnnn3Cc3ccco3)C(C)C)c(=O)[nH]c12 (stereo not given)	-8%	u	-14%	-1%	2%	5%
CCn1c(=O)n(CC)c2cc(N)ccc21	11%	u	x	-10%	3%	-3%
O=C(O)CCc1ccc(-c2cccs2)o1	0%	u	13%	-1%	-17%	1%
CC1=CC2=NC(=O)/C(=C/c3cccn3Cc3ccccc3)C(=N)N2O1	-3%	-9%	x	-1%	5%	-3%
CCOC(=O)/C=C/c1ccc2oc3ccccc3c(=O)c2c1	u	u	x	4µM*	2.4µM*	3.5µM*
Cc1ccc(-c2cc(C(=O)NC3CCCC3)no2)cc1	u	u	x	2µM*	2.1µM*	0.56µM*
CCCNC(=O)c1cc(Cl)c(NC(=O)C2=CSCCO2)cc1OC	17%	u	x	u	19µM*	u
Cc1ccc(NCc2nc3ccccc3n2CCOc2ccccc2)cc1	u	u	12%[1.84 µM]	2.5µM*	8.5µM*	4.5µM*
CCCC(=O)Nc1cccc(NC(=O)c2ccc3c(c2)OCCO3)c1	u	u	13µM*	19%	9.5µM*	23%
O=[N+]([O-])c1ccc(/C=N/N2CCCCC2)cc1	u	u	x	29%[1.84 µM]	9.5µM*	2.5µM*
CCCCC(=O)N(CCOC)c1nnc(-c2ccc(OC)cc2)s1	0%	5%	u	3%	7%[2.3 µM]	2%
C=CCNC(=O)COC(=O)c1c2c(nc3ccccc13)CCC2	-21%	-2%	x	-1%	-2%	0%
O=[N+]([O-])c1ccc(CS(=O)(=O)N2CCN(c3ccccc3)CC2)cc1	1%	-4%	x	-4%	-1%	-1%
CCCC(=O)Nc1ccc(C2C(=O)c3ccccc3C2=O)cc1	20%	u	x	3.5µM*	1.1µM*	1.6µM*
C=CCc1cc(/C=C/c2nc(O)c([N+](=O)[O-])c(=O)[nH]2)cc(OC)c1O	-1%	4%	9%	-3%	17µM*	-2%
O=C(NC1CCCC1)C(c1ccsc1)N(C(=O)Cc1cccs1)c1ccc(F)cc1 (stereo not given)	-3%	7%	-12%	-3%	-1%	-1%
Cc1ccc2nc(-c3ccc(NC(=O)COC(=O)c4cncc(Br)c4)cc3)sc2c1	1.3µM*	u	0.56µM*	0.32µM*	1.7µM*	u
Cc1cc2ncn(C(=O)N3CCC(C)CC3)c2cc1C	12%	u	16µM*	u	u	23%
CC1CCN(c2ccc(-c3ccc(NC(=O)C(F)(F)F)cc3)nn2)CC1	0.73µM*	u	x	0.5µM*	u	0.13µM*
CCN(C(=O)c1ccco1)c1nnc(-c2ccc(OC)cc2)s1	u	u	13µM*	1.8µM*	0.95µM*	u
SMILES	ELG1 genotoxic	ELG1 repair inh	SMN2 splice enh	Rab9 promoter act	FLuc counter	NPC1 promoter act
CN(c1cccc(NC(=O)c2ccc(Cl)c(S(=O)(=O)N3CCOCC3)c2)c1)S(C)(=O)=O	-12%	23µM*	x	-1%	-17%	-1%
CC(C)Oc1cccc(C(=O)NC(=S)Nc2ccccc2)c1	u	u	11µM*	3.2µM*	2.4µM*	u
Cc1c(C(=O)O)cccc1-c1ccc(/C=N/n2cnnc2)o1	7%	28%	x	-4%	-4%	-10%
COc1ccc(-c2sc3ccc(OC)cc3c2-c2ccc(O)cc2)cc1	-9%	23µM*	x	x	x	x
O=C(O)C1SCCN1S(=O)(=O)c1ccc(N=NN2CCOCC2)cc1 (stereo not given)	0%	-20%	x	-8%	1%	-2%
COc1c(F)c(F)cc2c(=O)c(C(=O)O)cn(C3CC3)c12	-2%	u	x	0%	1%	-2%
CC(C)Cn1c(N)c(C(=O)COC(=O)/C=C/c2cccs2)c(=O)n(C)c1=O	-11%	9.2µM*	x	-20%	1%	-10%
C=CCN1C(=O)C(CC(=O)O)SC1=Nc1ccc(N=Nc2ccccc2)cc1 (stereo not given)	-3%	10%	x	2%	u	-7%
Cc1cc(C(=O)NNC(=O)Nc2ccc(Cl)cc2)no1	-1%	1%	x	-2%	-2%	-3%
CCc1nnc(NC(=O)/C=C/c2ccco2)s1	u	u	13µM*	1.8µM*	u	u
O=C(NCc1ccc2c(c1)OCO2)c1ccc2c(c1)N(Cc1ccccc1)C(=O)c1ccccc1S2=O (stereo not given)	x	x	19%	x	-4%	x
Cc1ccccc1Nc1nc(N)c2ccccc2n1	u	u	3.5µM*	0.5µM*	1.7µM*	0.71µM*
Cc1cc(C)c2[nH]c(=O)c(CN(CC3CCCO3)C(=S)Nc3ccccc3)cc2c1 (stereo not given)	7%	-16%	-2%	-1%	-1%	-7%
Cc1ccc(NC(=O)c2cccs2)cc1[N+](=O)[O-]	-1%	u	x	27%	21µM*	21%
O=C(Nc1ccc(-n2cnnn2)cc1)C1CCC1	0%	-11%	-14%	2%	-1%	3%
CCOc1ccc(CNC(=O)c2ccc(NC(=O)c3nsc4ccccc34)cc2)cc1	x	x	x	x	7.6µM*	x
O=C/C(=C\Nc1ccccn1)c1nc2cc(Cl)ccc2o1	-2%	u	u	26%	u	10%
COC(=O)c1c(-c2cccs2)csc1NC(=O)c1cccnc1	6%	u	-1%	u	17µM*	28%
CN(C)c1ccc(/C=N/NC(=O)c2cc(=O)[nH]c3ccccc23)cc1	5%	0%	x	-1%	-13%	-3%
CCCn1c(NC(=O)C2CCN(C(=O)c3ccc(F)cc3)CC2)nc2ccccc21	-11%	u	x	2%	-1%	0%
COC(=O)c1c(N)sc(C(=O)NCCc2ccccc2)c1C	0.23µM*	u	x	u	0.095µM*	u
COC(=O)c1ccc2c(c1)N(C)S(=O)(=O)c1cnc(SCC(=O)C(C)(C)C)nc1-2	3%	16µM*	x	-5%	-3%	2%
O=C(Nc1cnccn1)Nc1ccc(Cl)cc1Cl	6%	u	x	u	-6%	22%
